# Reference: the supplement of paper PMC9135407
# Counter-ions that a name gives are not always drawn. Hit rate of the full screen: of about 5,800 compounds, about 620 (11%) showed activity. What follows is part of a selection rich in actives, with near analogues and random picks from the rest. A number with no mark means an inactive call.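 Rule for the calls: active = score above a cut-off or among the top three wells of a plate; in these data no inactive exceeds 0.85.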
# System: primary human hepatic stellate cells (donor 1)
# Test: scaled lipid accumulation score (0 = DMSO-like, 1 = nortriptyline-like); higher = stronger HSC inactivation (lipid re-accumulation), active = hit call of the paper
# Details: 48 h
# Method: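 Primary lipid accumulation screen in primary human hepatic stellate cell myofibroblasts (donor 1, passage 8) in 384-well plates. 100 nL of library compound was pin-transferred into 30 µL medium in duplicate, and cells were treated for 48 h. The 'Scaled' score combines distance from plate baseline, toxicity and reproducibility penalties, and is normalised to nortriptyline (positive) and DMSO (negative) controls on each plate. A hit is defined as scaled >0.85 or among the top 3 wells per plate.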
# [1] = library stock concentration: 3.33 mM
# [2] = library stock concentration: 10 mM
# [3] = library stock concentration: 80 uM
# [4] = library stock concentration: 400 uM
# [5] = library stock concentration: 2 mM
# [6] = library stock concentration: 1 mM
smiles,measurement,setting,value
NC(N)=NCCNS(=O)(=O)c1cccc2cnccc12,scaled lipid accumulation score,library stock concentration: 17 mM,0.047
"CNCCNS(=O)(=O)c1cccc2cnccc12 [H-8, Dihydrochloride]",scaled lipid accumulation score,[1],≤ 0
O=S(=O)(NCCNC/C=C/c1ccc(Br)cc1)c1cccc2cnccc12 [listing 1 of 2 here],scaled lipid accumulation score,[2],0.989 (active)
"O=S(=O)(NCCNC/C=C/c1ccc(Br)cc1)c1cccc2cnccc12 [H-89, Dihydrochloride]",scaled lipid accumulation score,[1],≤ 0
CNCCNS(=O)(=O)c1cccc2cnccc12 [H-8 dihydrochloride],scaled lipid accumulation score,[2],0.048
"NC(N)=NCCNS(=O)(=O)c1cccc2cnccc12 [HA 1004, Dihydrochloride]",scaled lipid accumulation score,[1],≤ 0
O=S(=O)(NCCNC/C=C/c1ccc(Br)cc1)c1cccc2cnccc12 [listing 2 of 2 here],scaled lipid accumulation score,[3],≤ 0
same,scaled lipid accumulation score,[4],≤ 0
same,scaled lipid accumulation score,[5],0.134
O=S(=O)(NCCNCC=Cc1ccc(Br)cc1)c1cccc2cnccc12,scaled lipid accumulation score,[1],0.01
same,scaled lipid accumulation score,[2],0.542
Cl.Cl.O=S(=O)(NCCNC/C=C/c1ccc(Br)cc1)c1cccc2cnccc12 [H 89 dihydrochloride],scaled lipid accumulation score,[2],1.26 (active)
"CCCCCC(=O)CC[C@H]1[C@H](O)CC(=O)[C@@H]1C/C=C\CCCC(=O)O [13,14-dihydro-15-keto Prostaglandin E2]",scaled lipid accumulation score,[6],≤ 0
O=C1NC(=O)c2cc(Nc3ccc(F)cc3)c(Nc3ccc(F)cc3)cc21,scaled lipid accumulation score,[2],≤ 0
CC1=C(C(=O)OCCN(Cc2ccccc2)c2ccccc2)C(c2cccc([N+](=O)[O-])c2)C(P2(=O)OCC(C)(C)CO2)=C(C)N1 (stereo not drawn) [Efonidipine hydrochloride monoethanolate],scaled lipid accumulation score,[2],≤ 0
COc1ccccc1CNC1CCCNC1c1ccccc1 (stereo not drawn),scaled lipid accumulation score,[2],0.474
CCCCC[C@H](O)/C=C/C=C\C=C\C=C\[C@@H](O)[C@@H](O)CCCC(=O)O [Lipoxin A4],scaled lipid accumulation score,library stock concentration: 100 uM,≤ -0.021
CC(C)N(CCCNC(=O)Nc1ccc(C(C)(C)C)cc1)C[C@H]1O[C@@H](n2cc(Br)c3c(N)ncnc32)[C@H](O)[C@@H]1O [listing 1 of 2 here],scaled lipid accumulation score,[2],1.12 (active)
CC(C)N(CCCNC(=O)Nc1ccc(C(C)(C)C)cc1)C[C@H]1O[C@@H](n2cc(Br)c3c(N)ncnc32)[C@H](O)[C@@H]1O [listing 2 of 2 here],scaled lipid accumulation score,[1],0.805
CC(C)N(CCCNC(=O)Nc1ccc(C(C)(C)C)cc1)C[C@H]1O[C@@H](n2ccc3c(N)ncnc32)[C@H](O)[C@@H]1O,scaled lipid accumulation score,[1],0.204
same,scaled lipid accumulation score,[2],0.636
"CCCCCCCC/C=C/CCCCCCCC(=O)Nc1c(C(C)C)cccc1C(C)C [Oleic Acid-2,6-diisopropylanilide]",scaled lipid accumulation score,[6],≤ 0
CCCCCCCCCCCCCCCCC(=O)NCCO [Heptadecanoyl Ethanolamide],scaled lipid accumulation score,[6],≤ 0
COc1cc2ncn(-c3cc(OCc4ccccc4C(F)(F)F)c(C(N)=O)s3)c2cc1OC [listing 1 of 2 here],scaled lipid accumulation score,[2],0.992 (active)
COc1cc2ncn(-c3cc(OCc4ccccc4S(C)(=O)=O)c(C#N)s3)c2cc1OC [IKK-3 Inhibitor IX],scaled lipid accumulation score,[1],≤ 0
C[C@@H](Oc1cc(-n2cnc3ccc(CN4CCN(C)CC4)cc32)sc1C(N)=O)c1ccccc1C(F)(F)F [listing 1 of 3 here],scaled lipid accumulation score,[1],1.22 (active)
CC(C)c1cc(C(=O)N2Cc3ccc(CN4CCN(C)CC4)cc3C2)c(O)cc1O,scaled lipid accumulation score,[1],0.544
same,scaled lipid accumulation score,[2],0.828
C[C@@H](Oc1cc(-n2cnc3ccc(CN4CCN(C)CC4)cc32)sc1C(N)=O)c1ccccc1C(F)(F)F [listing 2 of 3 here],scaled lipid accumulation score,[5],0.915 (active)
same,scaled lipid accumulation score,[2],1.2 (active)
COc1cc2ncn(-c3cc(OCc4ccccc4C(F)(F)F)c(C(N)=O)s3)c2cc1OC [listing 2 of 2 here],scaled lipid accumulation score,[3],≤ 0
same,scaled lipid accumulation score,[4],≤ 0
same,scaled lipid accumulation score,[5],≤ 0
same,scaled lipid accumulation score,[2],0.764
C[C@@H](Oc1cc(-n2cnc3ccc(CN4CCN(C)CC4)cc32)sc1C(N)=O)c1ccccc1C(F)(F)F [listing 3 of 3 here],scaled lipid accumulation score,[3],≤ 0
same,scaled lipid accumulation score,[4],0.039
same,scaled lipid accumulation score,[2],0.788
O=C1N(c2ccccc2)c2ccccc2C1(Cc1ccncc1)Cc1ccncc1,scaled lipid accumulation score,[2],≤ 0
O=C1N(c2ccccc2)c2ccccc2C1(Cc1ccncc1)Cc1ccncc1 [Linopirdine dihydrochloride],scaled lipid accumulation score,[2],≤ -0.001
O=C1N(c2ccccc2)c2ccccc2C1(Cc1ccncc1)Cc1ccncc1 [Linopirdine],scaled lipid accumulation score,[2],≤ -0.051
O=C(O)c1ccc(-c2ccc3cc(O)c(C45CC6CC(CC(C6)C4)C5)cc3c2)cc1,scaled lipid accumulation score,[2],0.021
CC[C@H]1OC(=O)[C@H](C)C(=O)[C@H](C)[C@@H](O[C@@H]2O[C@H](C)C[C@H](N(C)C)[C@H]2O)[C@](C)(OC)C[C@@H](C)C(=O)[C@H](C)[C@H]2N(CCCCn3cnc(-c4cccnc4)c3)C(=O)O[C@]12C,scaled lipid accumulation score,[2],0.448
CC[C@H]1OC(=O)[C@H](C)C(=O)[C@H](C)[C@@H](O[C@@H]2O[C@H](C)C[C@H](N(C)C)[C@H]2O)[C@](C)(OC)C[C@@H](C)C(=O)[C@H](C)[C@H]2N(CCCCn3cnc(-c4cccnc4)c3)C(=O)O[C@]12C [Telithromycin],scaled lipid accumulation score,[2],≤ -0.027
CCCCC[C@H](O)/C=C/[C@H]1C=CC(=O)[C@H]1C/C=C\CCCC(=O)O [8-iso Prostaglandin A2],scaled lipid accumulation score,[6],≤ 0
CCCCCCCCCCCCCC(=O)N[C@H](CO)[C@H](O)c1ccc([N+](=O)[O-])cc1,scaled lipid accumulation score,[6],0.012
CC(C)C[C@@H](/C=C/S(C)(=O)=O)NC(=O)[C@H](CC(C)C)NC(=O)[C@H](CC(C)C)NC(=O)OCc1ccccc1,scaled lipid accumulation score,library stock concentration: 9.1 mM,0.738
OC1CCC(Nc2ncc3nc(Nc4c(F)cc(F)cc4F)n([C@@H]4CCOC4)c3n2)CC1 (stereo partly drawn),scaled lipid accumulation score,[3],≤ 0
same,scaled lipid accumulation score,[4],≤ 0
same,scaled lipid accumulation score,[5],≤ 0
same,scaled lipid accumulation score,[2],≤ 0
O=C1O/C(=C/Br)CC[C@@H]1c1cccc2ccccc12 [(R)-Bromoenol lactone],scaled lipid accumulation score,[6],0.064
CCOC(=O)C1(CCCCCCOc2ccc(Cl)cc2)CO1 (stereo not drawn),scaled lipid accumulation score,[2],≤ 0
O=C(O)CCC/C=C\C[C@@H]1[C@@H](/C=C/[C@@H](O)Cc2ccccc2)[C@H](O)C[C@@H]1O [16-phenyl tetranor Prostaglandin F2.alpha.],scaled lipid accumulation score,[6],≤ 0
